Reference: PubChem BioAssay (NCI)
The panel holds about 83,000 compounds, 20% with a hit somewhere; the sample as a whole holds those more often.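 Single-dose data. Exposure time 48 hours. Values below 10 considered active.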 Values without a mark were called inactive. Active and inactive are the calls of the source.

These molecules were tested on HL-60(TB) leukemia (assay: NCI-60 one-dose screen, 48 h (100 = growth as untreated, 0 = no growth, -100 = all killed)). Details: 10 µM unless noted.
CCN(CC)CCCC(C)Nc1ccnc2ccc(Oc3ccccc3)cc12 (centres undefined) was tested, and the growth was 72.6%. In the case of COc1ccc(C(=O)c2cc3c(N)c(C(=O)Nc4ccccc4)sc3nc2C)cc1, the growth was -46% (active). CCOC(=O)C(CCN(C)C)c1ccccc1 (centres undefined) gave a growth of 88.8%. In the case of C#CC#CC#CC#CC#CC#CC#CC#CCC1OCC(COC(=O)O[C@@H](C(=O)O[C@H]2C[C@@]3(O)[C@@H](OC(=O)c4ccccc4)[C@@H]4[C@]5(OC(C)=O)CO[C@@H]5C[C@H](O)[C@@]4(C)C(=O)[C@H](OC(C)=O)C(=C2C)C3(C)C)[C@@H](NC(=O)c2ccccc2)c2ccccc2)O1 (some centres undefined), the growth was 5.04% (active). Cc1ccc(C(=O)Nc2ccc(CN3CCN(C)CC3)c(C(F)(F)F)c2)cc1C#Cc1cncc2ncccc12 was tested, and the growth was -65.1% (active). CCOC(=O)CSc1nc2sc3c(c2c(=O)n1-c1ccccc1)CCCCC3 was tested, and the growth was 109%. COc1cc(/C=C2\COc3ccc(O)cc3C2=O)cc(OC)c1 was tested, and the growth was 18.4%. In the case of CCOc1ccc(N=C(C)Nc2ccc(OCC)cc2)cc1, the growth was 76.4%. C=C(C)[C@@H]1CC[C@]2(C(=O)N[C@@H](Cc3ccccc3)C(=O)OC)CC[C@]3(C)[C@H](CC[C@@H]4[C@@]5(C)CCC(=O)C(C)(C)[C@@H]5CC[C@]43C)[C@@H]12 was tested, and the growth was 56%. Cc1ccc(SC2c3ccc(C)cc3Oc3nc(N)c(C#N)c(N)c32)cc1 (centres undefined) was tested, and the growth was -6.43% (active). In the case of CC(C)C1C2=C(NCCN1C(=O)c1ccncc1)C(C)(C)N(Cc1ccccc1)C2=O (centres undefined), the growth was 87.3%. In the case of CCN1/C(=C/C=C/c2n(-c3ccccc3)c3ccc(-c4nc5ccccc5s4)cc3[n+]2CC)N(c2ccccc2)c2ccc(-c3nc4ccccc4s3)cc21, the growth was 6.43% (active). For COc1cc(C(=O)N2CCN(C(=O)c3cc(OC)c(OCc4ccccc4)cc3N)CC2)c(N)cc1OCc1ccccc1, the growth was 112%. O=C(c1ccccc1)N(C(=S)NCCc1ccc(Cl)cc1)c1ccccc1 was tested, and the growth was 54.4%. In the case of COc1ccc(C(=O)Cn2c(C(=O)c3ccc(OC)cc3)nc3ccccc32)cc1, the growth was -50.7% (active). For COc1cc(/C=C/C(=O)N2c3ccccc3CC2C)c(OC)c2c1OCO2 (centres undefined), the growth was 91.7%. In the case of C=C(C)[C@@H]1CC[C@]2(C)[C@H](C(=O)C=C3[C@@H]4C[C@](C)(C(=O)N5CCN(C)CC5)CC[C@]4(C)CC[C@]32C)[C@@]1(C)CCC#N, the growth was -22% [100 µM] (active). In the case of COC(=O)CCc1c(/C=C2\N=C(c3ccc[nH]3)C=C2OC)[nH]c(C)c1C(=O)OCc1ccccc1, the growth was -14.3% (active). In the case of COc1ccc(N/N=C/c2cn(-c3ccc(C(=O)O)cc3)nc2-c2cc3ccccc3oc2=O)cc1, the growth was 8.19% (active). For N#C/C(=C\c1ccc(Br)cc1)n1nnc2cc(F)c(F)cc21, the growth was -16.2% (active). ClCc1cccc(CSc2ncnc3c2ncn3Cc2cccc(CCl)c2)c1 showed a growth of 23.7%. CN1CCN(CCCOc2ccc3nc(Nc4ccc(Cl)c(C(F)(F)F)c4)ccc3c2)CC1 gave a growth of 63.7%. Molecule O=C(CSc1nccc(Nc2ccc(S(=O)(=O)Nc3nccs3)cc2)n1)c1ccc(F)cc1 has a growth of 104%. Molecule O=[N+]([O-])c1ccccc1Nc1ccc2ccccc2c1 has a growth of 93.5%. O=c1cc(C2NCCc3c2[nH]c2ccccc32)c2c(ccc3ccccc32)o1 (centres undefined) gave a growth of 48.5%. In the case of O=C(/C=C/c1ccccc1)n1c(-c2ccccc2)nc2ccccc21, the growth was 101%. With CCCCCCCCCCCCCCCCCBr the growth was 103%. Molecule Cc1cccc(C[C@H](NC(=O)Nc2ccc(Cl)cc2F)C(=O)N[C@@H]2C(=O)N3C[C@H](O)C[C@H]3C(=O)N3CCN(C)C[C@H]3C(=O)N[C@@H](C)C(=O)N3C[C@H](C)C[C@H]3C(=O)O[C@H]2C)c1 has a growth of 32.8%. NC(=O)c1cccc(-n2ccc3cc(NC(=O)Nc4cc(C(F)(F)F)cc(C(F)(F)F)c4)ccc32)n1 gave a growth of 39.3%. With NCCCN1CCCC1=O the growth was 90.1%. For CC1=CC(=O)c2cccc(NC3=NCCO3)c21, the growth was 100%. CCc1c(C(=O)N[C@@H](C(=O)OCc2ccccc2)C(C)O)[nH]c2ccc(Cl)cc12 (some centres undefined) gave a growth of 122%. In the case of COc1cc(/C=C2\CCCC3=C2NC(N)=NC3c2cc(OC)c(OC)c(OC)c2)cc(OC)c1OC (centres undefined), the growth was -7.5% (active). Work on CC(=O)O[C@]1(C)C[C@H](O)[C@]2(O)C=CO[C@H](O[C@@H]3O[C@H](CO)[C@@H](O)[C@H](O)[C@H]3O)[C@@H]21 yielded a growth of 92.5%.
